Reference: PubChem BioAssay
Values without a mark were called inactive. The list shows a part of the results. The source made the active and inactive calls.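 Rule for the calls, unless noted: active = inhibition above the hit cutoff set in the earlier primary screen (cut at about 27% in these data); inactive = the rest.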

Key:
[1] = biological target: Bcl-2-like protein 1 (Homo sapiens) (UniProt Q07817); test: Bcl-xL inhibitors blocking Bim BH3 binding, confirmation, counter-screen for MCL1 inhibitor project, biochemical, fluorescence polarization (AID 2166;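 active = inhibition above a cutoff equal to the mean inhibition of all tested compounds plus 3 SD, cut at about 30% in these data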); conditions: GST-Bcl-xL / FITC-Bim BH3 peptide FP binding; at 10.9 µM; hits give high values
Bcl-2-like protein 1 (Homo sapiens), sequence (Q07817 whole entry, looked up): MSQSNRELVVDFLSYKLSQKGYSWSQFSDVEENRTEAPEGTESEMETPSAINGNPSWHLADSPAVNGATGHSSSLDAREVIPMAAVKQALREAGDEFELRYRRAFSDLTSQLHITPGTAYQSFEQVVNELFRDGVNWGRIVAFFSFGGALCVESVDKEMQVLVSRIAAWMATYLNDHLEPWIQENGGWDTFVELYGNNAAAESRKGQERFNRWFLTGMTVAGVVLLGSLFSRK

[2] = biological target: Induced myeloid leukemia cell differentiation protein Mcl-1 (Homo sapiens) (UniProt Q07820); test: inhibitors of MCL1 binding to BIM-BH3, confirmation, biochemical, fluorescence polarization, triplicate (AID 2168;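 active = inhibition above the average of all tested compounds plus 3 SD, cut at about 40% in these data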;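 note: 0% = DMSO wells and 100% = unlabeled Bim-BH3 control peptide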); conditions: GST-MCL1 / FITC-Bim-BH3 fluorescence polarization; at 10.9 µM; hits give high values
Induced myeloid leukemia cell differentiation protein Mcl-1 (Homo sapiens), sequence (Q07820 whole entry, looked up): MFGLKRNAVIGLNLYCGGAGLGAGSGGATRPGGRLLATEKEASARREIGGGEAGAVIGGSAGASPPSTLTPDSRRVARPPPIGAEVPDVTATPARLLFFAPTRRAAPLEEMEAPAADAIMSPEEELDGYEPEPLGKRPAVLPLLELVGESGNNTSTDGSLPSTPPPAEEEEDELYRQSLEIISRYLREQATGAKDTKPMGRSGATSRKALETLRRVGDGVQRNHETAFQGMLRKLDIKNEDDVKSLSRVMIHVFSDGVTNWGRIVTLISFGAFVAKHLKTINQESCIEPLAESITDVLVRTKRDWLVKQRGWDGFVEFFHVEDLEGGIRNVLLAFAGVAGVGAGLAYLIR

[3] = biological target: Toll-like receptor 9 (Homo sapiens) (UniProt Q9NR96); test: TLR9-MyD88 association inhibitors, retest, confirmation, cell-based, CHO, BLA complementation, fluorescence, triplicate (AID 540250;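 active = mean inhibition across three repeats above about 21% taken from the earlier screen, limit read from the data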;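 note: blue over green emission ratio reports constitutive TLR9 MyD88 association via BLA complementation; 0% = DMSO vehicle wells and 100% = clavulanate BLA inhibitor wells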); conditions: CCF4 FRET ratio, at 4.98 µM, hits give high values
Toll-like receptor 9 (Homo sapiens), sequence (Q9NR96 whole entry, looked up): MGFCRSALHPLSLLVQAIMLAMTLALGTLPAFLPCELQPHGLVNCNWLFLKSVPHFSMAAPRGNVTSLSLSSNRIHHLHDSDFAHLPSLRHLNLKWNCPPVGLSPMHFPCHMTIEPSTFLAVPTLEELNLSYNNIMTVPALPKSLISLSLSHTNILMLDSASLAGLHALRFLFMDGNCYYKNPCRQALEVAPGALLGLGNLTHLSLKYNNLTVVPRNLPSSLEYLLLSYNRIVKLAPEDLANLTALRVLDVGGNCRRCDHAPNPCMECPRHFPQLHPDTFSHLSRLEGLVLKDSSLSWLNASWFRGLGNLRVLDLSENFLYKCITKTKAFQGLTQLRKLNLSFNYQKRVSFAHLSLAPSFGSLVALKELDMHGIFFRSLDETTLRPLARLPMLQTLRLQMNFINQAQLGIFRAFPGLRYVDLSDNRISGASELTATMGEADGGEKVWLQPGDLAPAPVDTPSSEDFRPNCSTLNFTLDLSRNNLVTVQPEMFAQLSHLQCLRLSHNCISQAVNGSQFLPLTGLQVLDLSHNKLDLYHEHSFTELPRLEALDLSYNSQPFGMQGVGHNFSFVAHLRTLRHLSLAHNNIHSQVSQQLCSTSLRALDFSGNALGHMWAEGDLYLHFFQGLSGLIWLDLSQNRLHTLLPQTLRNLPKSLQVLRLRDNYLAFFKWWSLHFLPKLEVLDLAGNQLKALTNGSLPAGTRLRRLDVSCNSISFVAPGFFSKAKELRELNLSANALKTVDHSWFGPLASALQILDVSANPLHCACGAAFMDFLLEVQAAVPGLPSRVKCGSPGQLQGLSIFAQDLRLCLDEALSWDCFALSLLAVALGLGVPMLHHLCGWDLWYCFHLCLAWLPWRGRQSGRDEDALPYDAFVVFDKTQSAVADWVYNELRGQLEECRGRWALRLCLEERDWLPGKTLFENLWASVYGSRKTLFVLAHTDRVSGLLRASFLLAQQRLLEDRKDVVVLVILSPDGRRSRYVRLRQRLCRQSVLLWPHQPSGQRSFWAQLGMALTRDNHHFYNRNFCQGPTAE

[4] = beta-lactamase reporter inhibitors in CHO cells, artefact control for TLR9-MyD88 binding inhibitor project, cell-based, fluorescence (AID 540251;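 active = mean inhibition above a 50% cutoff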;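 note: counterscreen of TLR9-MyD88 hits on CMV-driven BLA in CHO-K1 cells; 0% = DMSO alone and 100% = clavulanate blocking BLA; higher means less blue over green ratio so more BLA blockade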); conditions: CHO-BLA cells, CCF4 FRET ratio, at 4.98 µM, hits give high values
[5] = CHO cell viability loss – luminescence, single concentration, cytotoxicity control for TLR9-MyD88 binding inhibitor project (AID 588336; in the data active = inhibition above about 11%); conditions: TLR9-MyD88 CHO cells cytotoxicity, at 4.98 µM, hits give high values
[6] = biological target: Receptor-interacting serine/threonine-protein kinase 2 (Homo sapiens) (UniProt O43353); test: NOD2-RIPK2 binding disruptors, retest, confirmation, fluorescence, CHO cells, BLA complementation, triplicate (AID 624370;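 active = mean inhibition across replicates above a set limit taken from the earlier primary screen, cut at about 21% in these data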;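 note: 0% = DMSO-only wells and the high end = clavulanate BLA-blocked wells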); conditions: CCF4 FRET, at 4.98 µM, hits give high values
Receptor-interacting serine/threonine-protein kinase 2 (Homo sapiens), sequence (O43353 whole entry, looked up): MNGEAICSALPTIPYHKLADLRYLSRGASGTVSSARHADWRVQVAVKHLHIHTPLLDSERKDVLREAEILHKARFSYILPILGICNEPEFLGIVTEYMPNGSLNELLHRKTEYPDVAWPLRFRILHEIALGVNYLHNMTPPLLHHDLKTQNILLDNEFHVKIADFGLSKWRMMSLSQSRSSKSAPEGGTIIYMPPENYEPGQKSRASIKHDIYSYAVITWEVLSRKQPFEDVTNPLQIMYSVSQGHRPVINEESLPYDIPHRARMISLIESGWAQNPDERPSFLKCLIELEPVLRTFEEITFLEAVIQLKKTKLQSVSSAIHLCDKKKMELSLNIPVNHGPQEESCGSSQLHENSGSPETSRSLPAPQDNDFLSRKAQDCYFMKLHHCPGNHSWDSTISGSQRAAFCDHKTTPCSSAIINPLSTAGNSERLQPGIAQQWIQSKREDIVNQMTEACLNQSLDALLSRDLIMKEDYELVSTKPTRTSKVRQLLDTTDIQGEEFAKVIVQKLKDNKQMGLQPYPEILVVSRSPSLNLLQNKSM

[7] = beta-lactamase reporter inhibitors in CHO cells, confirmation, artefact control for NOD2-RIPK2 interaction inhibitor project, cell-based, CHO-K1 CMV-bla, CCF4 FRET, fluorescence (AID 624371;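 active = mean inhibition above the low-control mean inhibition plus three low-control SD, cut at about 11% in these data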;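 note: 0% = DMSO only wells and 100% = clavulanate high control wells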); conditions: CCF4 FRET ratio, counterscreen, at 4.98 µM, hits give high values
[8] = biological target: Protein phosphatase methylesterase 1 (Homo sapiens) (UniProt Q9Y570); test: PME-1 inhibitor activity retest, confirmation, biochemical, fluorescence polarization, FP-Rh probe, triplicate (AID 2171); conditions: recombinant PME-1, FP-Rh probe fluorescence polarization; at 5.9 µM; hits give high values;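 note: 0% = enzyme with DMSO and 100% = wells lacking PME-1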
Protein phosphatase methylesterase 1 (Homo sapiens), sequence (Q9Y570 whole entry, looked up): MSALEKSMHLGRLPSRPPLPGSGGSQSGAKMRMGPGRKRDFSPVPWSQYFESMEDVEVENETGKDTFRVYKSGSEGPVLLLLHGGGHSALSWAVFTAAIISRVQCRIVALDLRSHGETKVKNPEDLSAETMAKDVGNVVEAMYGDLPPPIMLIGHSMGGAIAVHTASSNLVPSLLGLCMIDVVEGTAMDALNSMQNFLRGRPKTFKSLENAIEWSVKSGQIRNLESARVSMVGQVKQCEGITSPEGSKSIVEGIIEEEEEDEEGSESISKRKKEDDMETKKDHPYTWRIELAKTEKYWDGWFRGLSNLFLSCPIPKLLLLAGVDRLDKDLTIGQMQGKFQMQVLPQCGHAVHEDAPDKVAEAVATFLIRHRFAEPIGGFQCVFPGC

For `Nc1cccc2c1C(=O)N(Cc1nnc(-c3ccccc3Br)o1)C2=O`, which inhibition [1] is on record?
The inhibition was 51.2% (active).

What about the inhibition [2] of the same compound?
The inhibition was 69% (active).

What about the inhibition [3] of the same compound?
The inhibition was 16.4%.

What about the inhibition [4] of the same compound?
Its inhibition is 19.9%.

And the inhibition [5]?
Its inhibition is 3.2%.

What about the inhibition [6] of the same compound?
Its inhibition is 37.4% (active).

What about the inhibition [7] of the same compound?
The inhibition was 41.6% (active).

For `Cc1cc(-c2nnc(SCC(=O)Nc3nc(-c4ccc(Cl)cc4)cs3)o2)no1`, which inhibition [8] is on record?
Its inhibition is -22.5%.

Which inhibition [8] does the source give for `O=c1ccc2cc3c([nH]c4ccc(Br)cc43)oc-2c1O` here?
The inhibition was -63.1%.

Which inhibition [8] does the source give for `CC(=O)N1CCN(c2ccc(NC(=S)NC(=O)COc3ccc(C(C)(C)C)cc3)cc2)CC1` here?
The inhibition was 26.1%.

For `CCCCC(=O)NC(c1ccccc1Cl)c1c(O)ccc2ccccc12` (stereo not given), which inhibition [8] is on record?
Its inhibition is 32.1% (active).

For `CC(C)c1ccc2[nH]c(O)c(N=NC(=O)c3cccc(S(=O)(=O)N4CCCCC4)c3)c2c1`, which inhibition [8] is on record?
The inhibition was 58.3% (active).

For `CCCCCCCCCCCCCCCC[n+]1ccc(/C=N/O)cc1`, which inhibition [8] is on record?
The inhibition was 60.4% (active).

Which inhibition [8] does the source give for `O=C1Nc2ccc(Br)cc2C12NNc1ccccc1O2` (stereo not given) here?
The inhibition was 38.5% (active).

Which inhibition [8] does the source give for `Cc1nn(-c2ccccc2)c(Cl)c1/C=N/Nc1ccc(S(=O)(=O)Nc2ccccc2C(=O)O)cc1[N+](=O)[O-]` here?
The inhibition was 22.1%.

With `O=C(O)c1ccc(N/N=C/c2cn(Cc3ccccc3F)c3ccccc23)cc1` as the compound, how does the inhibition [8] read?
The inhibition was 93.4% (active).

For `O=c1[nH]c(C2CCN(S(=O)(=O)c3ccc(F)cc3)CC2)nc2c1nnn2Cc1ccc2c(c1)OCCO2`, which inhibition [8] is on record?
Its inhibition is 41% (active).

Which inhibition [8] does the source give for `Cc1cc2nc3ccc(N(C)C)cc3nc2cc1N` here?
The inhibition was 20%.

With `CCOc1ccccc1/C=C(\C#N)C(=O)Nc1cccc(C(=O)O)c1` as the compound, how does the inhibition [8] read?
The inhibition was 5.46%.

With `O=[N+]([O-])c1cccc(N/N=C/c2cccc(O)c2O)c1` as the compound, how does the inhibition [8] read?
Its inhibition is 32.9% (active).
